# This is a sample that favours compounds with a hit; in the whole collection about 9.9% have one here.
# IL-1B inflam inh: inflammasome signaling inhibition, IL-1 beta readout; THP-1 LPS/ATP IL-1B secretion, AlphaLISA, 16 h; active compounds read low; activity change, % at 57.5 µM; 360,000 compounds, 4.7% hits; in the data active = activity change below about -50%; inconclusive = mostly about -30% to -49%; note: % is set by controls: 0 for no effect and ±100 for the full control effect
#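 Secreted IL-1B measured by AlphaLISA bead assay after 16 h compound exposure of THP-1 cells; compounds (final up to 57.5 uM) added 1 h before LPS (250 ng/mL) and ATP (1.25 mM) stimulation; lower signal means less secretion.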
# SW480 rereplic: induces DNA re-replication in SW480 colon adenocarcinoma cells. SW480 DNA re-replication, Hoechst DNA content imaging, 48 h. 340,000 compounds, 1.8% hits. Potency, µM (series often up to 46.1 µM), without a hit: at the highest dose re-replication activation, most hits filed as activators; note: potency is the fitted concentration of half-maximal effect; % of control where 0% means no effect; nearly all actives have a fitted effect of over 55% in size
#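 Cells (250 per well) received 23 nL compound or DMSO by pin tool and were kept 48 hr at 37 C, 5% CO2. Nuclei were then stained with Hoechst for 40 min and scanned for DNA content.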
# KB-3-1 tox: KB-3-1 parental cell cytotoxicity | KB-3-1 viability, CellTiter-Glo ATP luminescence, 72 h | Potency, µM (top dose mostly 46.1 µM), actives largely listed as cytotoxic | 400,000 compounds, 1.4% hits | AID 1347075; note: potency is the fitted concentration of half-maximal effect; % is set by controls: 0 for no effect and ±100 for the full control effect; nearly all actives have a fitted effect of over 60% in size
#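 Multi-concentration cytotoxicity screen in KB-3-1 cells grown in DMEM lacking phenol red with 10% FBS. After 72 h at 37 °C with compound, ATP-dependent luminescence was recorded.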
# MCF10A rereplic: inducers of DNA re-replication in MCF 10A breast cells. 350,000 compounds, 2.9% hits. Potency, µM (titrated, usually from 46.1 µM), for inactives: at the top dose activity, positive = re-replication, actives largely listed as activators. MCF 10A DNA re-replication, Hoechst nuclear intensity, 48 h. AID 624296; note: potency is the fitted concentration of half-maximal effect; % of control where 0% means no effect; nearly all actives have a fitted effect of over 50% in size
# KB-V1 MDR tox: KB-V1 MDR subline cytotoxicity; KB-V1 MDR cells viability, CellTiter-Glo, 72 h; Potency, µM (titrated, usually from 46.1 µM), most hits filed as cytotoxic; 400,000 compounds, 3.4% hits; note: potency is the fitted concentration of half-maximal effect; % is set by controls: 0 for no effect and ±100 for the full control effect; nearly all actives have a fitted effect of over 60% in size
#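 Following 72 h at 37 degrees C with compound, KB-V1 cell viability was read by CellTiter-Glo luminescence, medium being phenol-red-free DMEM plus 10% FBS; concentration-response parameters came from normalized, curve-fitted qHTS data.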
# Numbers without * were called inactive; i = inactive; ? = inconclusive; . = no result given. Unless noted, calls come from the whole dose curve; as a rule, active = well fitted curve in the direction sought with a large enough effect; inconclusive = small, poorly fitted or top-dose-only effect, or another doubt; inactive = no such curve, though single readings can be large; an effect the other way counts as inactive or inconclusive.
SMILES,IL-1B inflam inh,SW480 rereplic,KB-3-1 tox,MCF10A rereplic,KB-V1 MDR tox
CN1CCN(C(=O)c2cnn3c2NC(c2ccccc2)CC3C(F)(F)F)CC1 (centres undefined),3,-8%,i,?,?
CC(C)CCNC(=O)CCc1nnc2ccc(N3CCC(C)CC3)nn12,-17,-12%,i,-3%,i
O=C(NCCCn1ccnc1)c1cc(-c2cccs2)on1,37,4%,15µM*,15%,15µM*
CCOC(=O)[C@]12CCC=C1N(Cc1cccc3ccccc13)C(=O)[C@H](CC(=O)N1CCCC1)C2,0,.,i,.,?
O=C(c1ccccc1)N1CCC(c2nc(-c3ccc(S(=O)(=O)N4CCOCC4)cc3)no2)CC1,-15,0%,i,2%,?
CC(C)(CNC(=O)c1cc(-c2ccc(Cl)s2)nc2ccccc12)N1CCOCC1,?,23µM*,i,?,i
CCS(=O)(=O)c1nc(S(=O)(=O)c2ccc(Cl)cc2)c(NCCCN2CCOCC2)s1,-51*,0%,i,2%,i
CN(C)CC(c1ccccc1)c1ccccc1,.,-43%,i,-13%,i
CS(=O)(=O)N1CCc2cc(S(=O)(=O)N3CCN(Cc4ccc5c(c4)OCO5)CC3)ccc21,-13,5%,i,17%,21µM*
Cc1noc(-c2ccc(NCc3ccccc3)c([N+](=O)[O-])c2)n1,.,.,i,.,i
Cc1ccc([C@@H]2CC(=O)[C@@H]3CN(S(=O)(=O)c4ccc(C)cc4)[C@H](c4ccccc4)C[C@@H]3N2S(=O)(=O)c2ccc(Cl)cc2)cc1,3,.,i,.,i
Cc1ccc(S(=O)(=O)NC(C)(C)CN2CCC(Cc3ccccc3)CC2)cc1,?,?,?,?,i
Cc1ccc(NC(=O)CCSc2nnnn2-c2ccc3c(c2)OCO3)cc1C,-11,2%,i,1%,i
NC(=S)N/N=C/c1ccc2cccc(OCc3ccccc3)c2n1,-7,14%,i,?,i
O=C(NCC(=O)N1CCC(Cc2ccccc2)CC1)c1ccc(Cl)cc1,-52*,-4%,.,15%,.
COc1ccc(CN(C)CC(O)COC(c2ccccc2)c2ccccc2)c(OC)c1OC (centres undefined),.,?,i,?,i
Cc1ccc(CNC(=O)c2ccc(-c3nc(CN4CCc5ccccc54)c(C)o3)cc2)cc1,.,.,i,.,?
Cc1ccc(Cl)c(OCCCCN(C)Cc2ccccc2)c1,-57*,4%,i,8%,21µM*
O=C(c1cccc(C(=O)N2CCN(c3ncccn3)CC2)c1)N1CCN(c2ncccn2)CC1,-16,-8%,i,-1%,i
CCCc1nc2nc(C)c(NS(=O)(=O)c3ccc(Cl)cc3)c(=O)n2[nH]1,-3,1%,i,2%,i
Cc1ccccc1OCCSc1nc(N(C)C)nc(N(C)C)n1,1,-17%,i,1%,i
CC1=C(C(=O)OCCCBr)C(c2ccc3c(c2)OCO3)NC(=O)N1 (centres undefined),-1,3%,?,4%,i
CCN(C(=O)COC(=O)c1ccccc1Nc1ccccc1)c1c(N)n(Cc2ccccc2)c(=O)[nH]c1=O,-50*,?,i,?,i
O=C(O)c1ccc(Cl)c(NC(=S)NC(=O)c2cccc(COc3ccccc3)c2)c1,19,2%,i,8.2µM*,i
O=C(CSC1=NCCN1)NC(c1ccccc1)c1ccccc1,-105*,?,i,?,i
O/N=C/c1ccc(OCc2ccccc2)c(Cl)c1,-2,6%,?,4%,?
O=C(NCc1ccccc1)c1cccc(COc2ccccc2Cl)c1,-63*,1%,i,?,?
S=c1[nH]nc(C2CCCCC2)n1/N=C/c1ccc(Br)s1,2,?,i,18µM*,i
